Measured values taken from a collection of fitness landscapes (doi:10.1126/science.1257360).
Whole data set: some 140,000 sequences, median “enrichment ratio after two sorts for PhoP signalling” near 0, cut for the highest 2% near 11. Only a selection was taken, and the highest values are over-represented in it overall.

B1: PhoQ; a variant is named by its letters at X, in order, P23837 (parent)
chain: MKKLLRLFFPLSLRVRFLLATAAVVLVLSLAYGMVALIGYSVSFDKTTFRLLRGESNLFYTLAKWENNKLHVELPENIDKQSPTMTLIYDENGQLLWAQRDVPWLMKMIQPDWLKSNGFHEIEADVNDTSLLLSGDHSIQQQLQEVREDDDDAEMTHSVAVNVYPATSRMPKLTIVVVDTIPVELKSSYMVWSWFIYVLSANLLLVIPLLWVAAWWSLRPIEALAKEVRELEEHNRELLNPATTRELTSLVRNLNRLLKSERERYDKYRTTLTDLTHSLKTPLXXLQXXLRSLRSEKMSVSDAEPVMLEQISRISQQIGYYLHRASMRGGTLLSRELHPVAPLLDNLTSALNKVYQRKGVNISLDISPEISFVGEQNDFVEVMGNVLDNACKYCLEFVEISARQTDEHLYIVVEDDGPGIPLSKREVIFDRGQRVDTLRPGQGVGLAVAREITEQYEGKIVAGESMLGGARMEVIFGRQHSAPKDE

Variants of: B1
Test: enrichment ratio after two sorts for PhoP signalling (ratio (wild type AVST 3.29)); higher = more functional
Details: with PhoP (E. coli)

Variant	enrichment ratio
MDLS	≤ 0.25
WPPG	≤ 0.25
LANA	≤ 0.25
GFDD	≤ 0.25
LCAI	≤ 0.25
VLNL	≤ 0.25
WIAC	≤ 0.25
AAAC	≤ 0.25
ADAC	0.792
RIAC	≤ 0.25
AKAC	19.7
TIAC	12.1
MYGT	≤ 0.25
TEWY	0.326
MPYR	≤ 0.25
TTMQ	30.4
TTQQ	21.5
TTHP	≤ 0.25
LTQQ	≤ 0.25
ITQQ	≤ 0.25
GYMQ	≤ 0.25
TTHQ	26.2
YTMQ	0.469
YTHQ	≤ 0.25
YIIQ	≤ 0.25

Variant	enrichment ratio
QERY	≤ 0.25
QQLY	≤ 0.25
CLCR	≤ 0.25
VMKE	≤ 0.25
VTRG	≤ 0.25
QNQF	≤ 0.25
CTLS	≤ 0.25
ITLT	≤ 0.25
YTLT	≤ 0.25
TTLS	15.1
YTLA	4.01
TTPI	4.3
TTLT	15.8
YTLS	4.88
TTLA	16.9
IYDI	≤ 0.25
EDSR	≤ 0.25
KMPM	≤ 0.25
YVSD	≤ 0.25
RQYR	≤ 0.25
HAKY	≤ 0.25
DMQN	≤ 0.25
MLWE	≤ 0.25
MNHP	≤ 0.25
MNAY	17

Variant	enrichment ratio
MNNY	15.3
MNYI	9.81
MNYY	≤ 0.25
MNAQ	11.8
MNHF	4.26
TNAQ	4.37
TNAY	2.94
FVVQ	≤ 0.25
PGYA	≤ 0.25
ELDY	≤ 0.25
CSCL	16.1
KSCL	≤ 0.25
RGCL	≤ 0.25
CSCS	≤ 0.25
TSCL	19.6
NSCL	≤ 0.25
SGDL	≤ 0.25
FSCL	8.2
TGCL	22.4
SGGL	6.41
SGCL	15.6
GGCL	8.88
PKNL	≤ 0.25
TSYE	≤ 0.25
RGSH	≤ 0.25

Variant	enrichment ratio
NMFD	≤ 0.25
IIHI	≤ 0.25
LILE	≤ 0.25
NHCE	≤ 0.25
NSGM	≤ 0.25
HPWS	≤ 0.25
YHCL	≤ 0.25
GNNL	2.95
GNCL	18.1
YSKR	≤ 0.25
RNAK	≤ 0.25
GHTM	≤ 0.25
ATTA	≤ 0.25
ATTK	10.4
ATWM	≤ 0.25
ATTI	13.7
ATTM	16.6
ATPM	0.758
KKTM	≤ 0.25
ADTM	≤ 0.25
ANTM	44
GNTM	1.94
AITM	23.3
GVVP	≤ 0.25
QMYN	≤ 0.25

Variant	enrichment ratio
EFPL	≤ 0.25
KIKD	≤ 0.25
EALR	≤ 0.25
FKYT	≤ 0.25
VDAS	≤ 0.25
EAHV	≤ 0.25
NFSK	≤ 0.25
DNFH	≤ 0.25
HKWF	≤ 0.25
FQWF	≤ 0.25
QKWF	12.7
TKWF	13.4
QRWF	≤ 0.25
KSWF	≤ 0.25
QPWF	≤ 0.25
FFWF	≤ 0.25
QGWF	18.8
VAKP	≤ 0.25
YQPA	≤ 0.25
LESI	≤ 0.25
MTAV	7.37
AMKH	≤ 0.25
VGAQ	≤ 0.25
RNKK	≤ 0.25
WHKS	≤ 0.25

Variant	enrichment ratio
HTKL	≤ 0.25
TMNA	24.8
TMNS	7.25
TMGD	3.55
TMAT	11.2
TMNT	11.9
TMKT	≤ 0.25
NMNA	≤ 0.25
TMNI	3.75
DMNA	≤ 0.25
TMPT	≤ 0.25
TMTD	≤ 0.25
TMND	21.9
AFCP	≤ 0.25
QIMN	≤ 0.25
YLAK	≤ 0.25
NTVM	≤ 0.25
PIIP	≤ 0.25
IRSI	≤ 0.25
NCPV	≤ 0.25
LVVW	≤ 0.25
WDPT	≤ 0.25
YRQK	≤ 0.25
TMNL	5.04
TMNG	10.4

Variant	enrichment ratio
TMHG	13.3
TMHK	≤ 0.25
NMNN	≤ 0.25
TMNF	14.7
KMNF	≤ 0.25
TMNN	34
NNNF	≤ 0.25
DTAT	≤ 0.25
HKAG	≤ 0.25
YDNA	≤ 0.25
YEKP	≤ 0.25
MQPI	≤ 0.25
MQFD	14.7
QQHY	21.2
MQFM	12.3
MQFY	≤ 0.25
MQHF	≤ 0.25
MQGD	≤ 0.25
KQFM	≤ 0.25
QHHY	≤ 0.25
MQFA	≤ 0.25
SQHY	≤ 0.25
MQHY	12.6
SYVF	0.277
YEDQ	≤ 0.25

Variant	enrichment ratio
WFMA	≤ 0.25
HCRL	≤ 0.25
RTQY	≤ 0.25
VMWE	≤ 0.25
AGDA	≤ 0.25
MQGM	≤ 0.25
MQFS	3.3
MQWM	14.1
MQFQ	11.9
MQSK	≤ 0.25
MQAV	18.4
MQAE	≤ 0.25
MQWI	14.4
MQFE	≤ 0.25
MQRM	≤ 0.25
MQRA	≤ 0.25
MQRV	≤ 0.25
YMRM	≤ 0.25
TCKP	≤ 0.25
RKYE	≤ 0.25
